The campaign covered roughly 96,000 compounds. About 20,000 (21%) were called active. Only a sample is shown. Values without a mark were called inactive.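 Rule for the calls: active = CYP2C19 inhibition above a set limit at 5 µM in the primary screen (cut at about 50% in these data); inactive = the rest.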
What follows are compounds tested against Cytochrome P450 2C19 (Homo sapiens) (UniProt P33261) (assay: blockers of cytochrome P450 2C19 activity – biochemical, luminescence, ADME assay, primary screen (AID 778;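 note: plate controls were negative control wells for no effect and 2.5 mM tranylcypromine positive control for full effect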)). Settings: CYP2C19 Supersomes, luciferin-H EGE luminescence, 30 min; at 5 µM; hits give high values.
Sequence of Cytochrome P450 2C19 (Homo sapiens) (P33261 whole entry, looked up): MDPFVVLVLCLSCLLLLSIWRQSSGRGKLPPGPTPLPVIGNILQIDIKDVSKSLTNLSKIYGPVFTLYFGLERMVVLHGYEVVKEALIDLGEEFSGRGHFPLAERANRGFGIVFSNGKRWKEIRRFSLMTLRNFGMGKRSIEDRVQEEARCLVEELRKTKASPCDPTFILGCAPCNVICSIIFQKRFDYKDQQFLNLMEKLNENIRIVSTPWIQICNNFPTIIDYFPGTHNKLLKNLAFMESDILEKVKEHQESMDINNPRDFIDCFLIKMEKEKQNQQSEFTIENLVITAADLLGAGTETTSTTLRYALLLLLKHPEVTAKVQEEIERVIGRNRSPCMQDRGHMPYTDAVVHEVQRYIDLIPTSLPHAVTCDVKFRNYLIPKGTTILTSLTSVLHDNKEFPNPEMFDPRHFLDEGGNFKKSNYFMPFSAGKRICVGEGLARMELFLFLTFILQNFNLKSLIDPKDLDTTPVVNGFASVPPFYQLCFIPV
`N=c1c2c3c(sc2ncn1CCCN1CCOCC1)CCCCC3` gave an inhibition of 7.8%.
`CCCOc1cccc(C(=O)Nc2nnn(CCC)n2)c1` was tested, and the inhibition was 57.8% (active).
For `Cc1nnc(NCCO)c2ccccc12`, the inhibition was 7.5%.
For `c1ccc(CSc2nnc(-c3ccco3)c(-c3ccco3)n2)cc1`, the inhibition was 44.4%.
Compound `O=C(CCC(=O)OCc1cccc(C(=O)Oc2ccccc2)c1)Nc1cccc2ccccc12` has an inhibition of 3.8%.
Work on `Cc1cccc(C(=O)Nc2ccc(CC(=O)O)cc2)c1` yielded an inhibition of -0.6%.
Compound `COc1ccc(C(=O)CSc2nccc(=O)[nH]2)cc1` has an inhibition of -4%.
Compound `O=c1c2c(nc3nc[nH]n13)CCC2` has an inhibition of -17.9%.
In the case of `Cc1ccc(S(=O)(=O)N2CC(=O)Nc3ccccc32)cc1C`, the inhibition is reported as 60.4% (active).
In the case of `FC(F)(F)c1cc(-c2ccco2)nc(NCc2ccc(Cl)cc2)n1`, the inhibition is reported as 57% (active).
In the case of `O=C1Nc2cc(Cl)c(Cl)cc2N(O)N1c1cc(Cl)cc(Cl)c1`, the inhibition is reported as -1.7%.
`Cc1cc(NC(=O)CCC2COc3ccccc3O2)no1` (stereo not drawn) showed an inhibition of 23.1%.
`COc1ccc2nc(SCC(=O)Nc3c(C)cc(C)cc3C)[nH]c2c1` was tested, and the inhibition was 64.3% (active).
`Cn1c(=O)c2cn(-c3cccc4ccccc34)cc2n(C)c1=O` was tested, and the inhibition was 49.2%.
With `O=C(CN(Cc1ccccc1)C(=O)c1ccc2c(c1)OCCO2)NCc1ccc2c(c1)OCO2` the inhibition was 29.2%.
`COC(=O)c1[nH]c2ccccc2c1NS(=O)(=O)c1ccc(OC)cc1OC` was tested, and the inhibition was 89.7% (active).
`COc1cc(NC(=O)N2CCOCC2)cc(OC)c1` gave an inhibition of -9.7%.
For `Cc1ccc(C)c(NC(=O)C2Cc3ccccc3CN2C(=O)OCc2ccccc2)c1` (stereo not drawn), the inhibition was 62.3% (active).
`CC1CCCN(C(=O)Cn2c(=O)oc3ccccc32)C1` (stereo not drawn) gave an inhibition of 26.2%.
`Cc1cc(NC(=O)COn2nnc3ccccc32)no1` showed an inhibition of 28.7%.
`CC1(C)CC(=O)C(C=NCc2cccnc2)=C(O)C1` was tested, and the inhibition was 14.2%.
In the case of `O=C(Nc1cccnc1)c1noc2c1CCCCC2`, the inhibition is reported as 64.2% (active).
With `Cc1ccccc1-c1ccc(Nc2ccc(C(=O)N3CCOCC3)cc2)nn1` the inhibition was 34.2%.
In the case of `CC(=O)Oc1ccc(C(=O)Nc2nccs2)cc1`, the inhibition is reported as 16.7%.
In the case of `CC1(C)CC(CCC(=O)Nc2ccccc2Cl)C(=O)O1` (stereo not drawn), the inhibition is reported as 1.2%.
Work on `COc1ccc(-c2c3c(=O)n(C)c(=O)n(C)c3cn2NC(C)=O)cc1` yielded an inhibition of -2.1%.
With `CCn1c(CSc2ncccn2)nnc1SCC(=O)N1c2ccccc2CC1C` (stereo not drawn) the inhibition was 18.8%.
In the case of `O=C(CSc1nc(-c2ccco2)cc(C(F)(F)F)n1)NCc1cccs1`, the inhibition is reported as 8.5%.
With `CC1Cc2ccccc2N1C(=O)Cn1cnc2ccccc2c1=O` (stereo not drawn) the inhibition was 9.8%.
`COc1cccc(-n2c(Cc3cc(=O)[nH]c(=O)[nH]3)nnc2SCC(=O)Nc2ccccc2)c1` gave an inhibition of -8.7%.
With `C#CCSc1nnc(-c2sc3ccccc3c2Cl)o1` the inhibition was 25.2%.
`O=C(Nc1ccc(S(=O)(=O)N2CCCC2)cc1Cl)C1=COCCO1` gave an inhibition of 16.2%.
In the case of `Cc1ccc2nc(SC(C)C(=O)NCc3ccco3)[nH]c2c1` (stereo not drawn), the inhibition is reported as 19.9%.
With `Cc1ccc2c(c1)-c1c(ssc1=S)C(C)(C)N2C(=O)CN1C(=O)c2ccccc2C1=O` the inhibition was 25.1%.
Work on `Cc1ccc2nc(NC3=NCN(CCc4ccccc4)CN3)nc(C)c2c1` yielded an inhibition of -14.5%.
`CCOCCCNS(=O)(=O)Cc1ccccc1` showed an inhibition of 42.5%.
Compound `CCOc1ccc(-c2cn(S(=O)(=O)c3cccc4nsnc34)nc2N)cc1` has an inhibition of 3.8%.
With `COc1cccc(N(CC(=O)NC2CCCC2)C(=O)Cn2nnc(-c3ccc(C)cc3)n2)c1` the inhibition was 28.4%.
For `COc1ccc(N2CCN(CCNC(=O)CCN3C(=O)COc4ccccc43)CC2)cc1`, the inhibition was 6.4%.
`COc1ccccc1NC(=O)/C=C/C(N)=O` was tested, and the inhibition was -0.2%.
Compound `COc1cc(OC)cc(-c2cc3nc(C4CCN(C(=O)OC(C)(C)C)CC4)cc(=O)n3[nH]2)c1` has an inhibition of 2.8%.
Work on `O=c1oc2cc(O)ccc2cc1-c1ccc(F)cc1` yielded an inhibition of 32.1%.
With `Cc1ccc(-c2n[nH]c(=S)n2/N=C/c2cc3c(cc2[N+](=O)[O-])OCO3)cc1` the inhibition was 0.8%.
Compound `C[C@H](NC(=O)NCCc1ccccc1)C(=O)O` has an inhibition of -17.1%.
Compound `Clc1ccc(Nc2nc(-c3cccs3)cs2)nc1` has an inhibition of 0.8%.
`CCNC(=O)N1CCNC(=O)C1CC(=O)Nc1ccc(C(=O)OCC)cc1` (stereo not drawn) gave an inhibition of 3.6%.
Work on `O=C(O)c1ccc(NC(=O)C2CCCCC2)cc1` yielded an inhibition of -21.5%.
Compound `COc1ccc(-c2nnc(SCC(=O)c3ccco3)n2-c2ccccc2)cc1` has an inhibition of -13.8%.
With `CCOc1ccc(NC(=O)N(CCC(C)C)C(C)c2ccco2)cc1` (stereo not drawn) the inhibition was 24.3%.
Work on `Cc1ccc(N2CCN(/N=C/c3cccs3)CC2)cc1` yielded an inhibition of 35.3%.
`COC(=O)c1sc(NC(=O)c2csc3c2CCCC3)nc1C` was tested, and the inhibition was -10.6%.
For `Cc1cccc(N2C(=O)SC(N(CC(=O)O)c3cccc(C)c3)C2=O)c1` (stereo not drawn), the inhibition was 1.5%.
With `CCOc1ccc(/C(O)=C2/C(=O)C(=O)N(Cc3cccnc3)C2c2ccc(N(C)C)cc2)c(C)c1` (stereo not drawn) the inhibition was 3.8%.
Compound `Cc1nonc1OCCn1nnnc1N` has an inhibition of 4%.
`O=C(Nc1ccccc1)c1ccc2c(c1)OCO2` was tested, and the inhibition was 81.4% (active).
With `CC(C)NS(=O)(=O)c1ccc(NC(=O)C2CCCCC2)cc1` the inhibition was 13.3%.
Work on `CC1(C)CC(O)C(CCC(O)c2ccccc2)C(C)(C)N1` (stereo not drawn) yielded an inhibition of -6.9%.
With `CCOc1cc2[nH]c(=S)n(CCN3CCCCC3C)c(=O)c2cc1OCC` (stereo not drawn) the inhibition was 2.3%.
Work on `O=C(O)CC(c1ccccc1)n1cnnn1` (stereo not drawn) yielded an inhibition of -12.4%.
`Cc1ccc(N(CC(=O)Nc2cc(C)cc(C)c2)S(=O)(=O)c2cccc3nonc23)cc1` was tested, and the inhibition was 14.2%.
With `O=C(/C=C/c1ccc(Cl)cc1Cl)c1cccnc1` the inhibition was 62.6% (active).
With `COc1ccc(-n2c(SC)nc(O)cc2=O)cc1` the inhibition was 5.6%.
In the case of `CCOC(=O)c1c(C2CC2)csc1NC(=O)CSCc1c(C)noc1C`, the inhibition is reported as 64% (active).
`CCc1ccc2oc(-c3ccc(N)cc3)nc2c1` was tested, and the inhibition was -5.5%.
In the case of `CO/N=C(/CS(=O)(=O)c1ccc(Br)cc1)c1ccc(OC)cc1`, the inhibition is reported as 100% (active).
For `CN=C1S/C(=C\c2ccc(Sc3ccc(Cl)cc3)o2)C(=O)N1C`, the inhibition was 7.4%.
`CSCCC(NC(=O)c1ccc(=O)n(C)n1)c1nc2ccccc2[nH]1` (stereo not drawn) gave an inhibition of 8.7%.
In the case of `COC(=O)CN(C(=S)Nc1ccc(Cl)cc1)C1CC(=O)N(c2ccc(OC)cc2)C1=O` (stereo not drawn), the inhibition is reported as 69.3% (active).
`CC(=O)Nn1cc2c(=O)n(C)c(=O)n(C)c2c1` gave an inhibition of -4.8%.
Compound `CC(NCCO)C(=O)C12CC3CC(CC(C3)C1)C2` (stereo not drawn) has an inhibition of -5.4%.
`Cc1cc(C(=O)O)c(S(C)(=O)=O)s1` was tested, and the inhibition was -6.4%.
Compound `CC1CC(C)CN(CC(=O)N2c3ccccc3CCc3ccccc32)C1` (stereo not drawn) has an inhibition of 24.7%.
In the case of `Cc1ccc(C(=O)Nc2ccc3c(c2)OCO3)cc1S(=O)(=O)N1CCCCC1`, the inhibition is reported as 92.3% (active).
With `Cn1c(=O)oc2cc(S(=O)(=O)N3CCC(C(=O)Nc4ccc(OC(F)(F)F)cc4)CC3)ccc21` the inhibition was 30.4%.
For `COC(=O)CSc1snnc1-c1ccc(Cl)c(Cl)c1`, the inhibition was 44.8%.
In the case of `CC(C)Cc1nc(N2CCOCC2)c(C#N)c2c1CCC2`, the inhibition is reported as 39.8%.
In the case of `Cc1onc(-c2ccccc2Cl)c1C(=O)NCCn1ccc2ccccc21`, the inhibition is reported as 83.5% (active).
For `O=C(CCCCCn1c(=O)[nH]c2ccccc2c1=O)NCCc1c[nH]c2ccccc12`, the inhibition was 71.7% (active).
For `O=C(Nc1ccccc1)N(Cc1cccnc1)Cc1ccco1`, the inhibition was 76.4% (active).
Work on `FC(F)(F)c1cccc(Nc2ncnc3ccccc23)c1` yielded an inhibition of 44.1%.
In the case of `Brc1cccc(-c2nnc3n2CCC3)c1`, the inhibition is reported as -4.8%.
In the case of `O=C(Nc1cccc2ncccc12)c1ccc(-c2ccc(Cl)cc2Cl)o1`, the inhibition is reported as -13.7%.
For `CCOC(=O)c1c(N)sc(C(C)=O)c1C`, the inhibition was 22.5%.
Compound `CCOc1ccc(S(=O)(=O)N2CCCCCC2)c2ccccc12` has an inhibition of 32.3%.
`COc1ccc(C)cc1NC(=O)CCS(=O)(=O)c1cccc2nonc12` was tested, and the inhibition was 82.1% (active).
`COc1cccc2c1OCC1COc3c(c(=O)n(C)c(=O)n3C)C21` (stereo not drawn) was tested, and the inhibition was -1%.
`O=C(CS(=O)(=O)Cc1ccccc1)NCC1CCCO1` (stereo not drawn) gave an inhibition of -6.7%.
In the case of `O=C(NCc1ccco1)c1cnn2c(C(F)(F)F)cc(-c3ccco3)nc12`, the inhibition is reported as 20.3%.
Work on `CCCCC(=O)Nc1ccc2c(c1)C(=O)NC2=O` yielded an inhibition of -10.8%.
In the case of `CCCCCC(=O)Nc1ccc2oc(-c3ccncc3)nc2c1`, the inhibition is reported as 77.7% (active).
`O=S(=O)(c1ccccc1)N(CC(O)CN1CCCCC1)c1ccccc1` (stereo not drawn) gave an inhibition of 17.7%.
With `CCOC(=O)[C@H]1CCC[C@@H](NS(=O)(=O)c2ccc(NC(C)=O)cc2)C1` the inhibition was 57.9% (active).
`CCSc1nnc(NC(=O)c2ccc(C)cc2)s1` gave an inhibition of 25.5%.
`Cc1ccc(-c2nn(-c3ccccc3)cc2CN(Cc2ccccc2)C(=O)CCC(=O)O)o1` gave an inhibition of 23.4%.
With `CCOc1ccc(N(CC(=O)NCc2ccc(OC)cc2)S(=O)(=O)c2c(C)noc2C)cc1` the inhibition was 15.3%.
For `COc1ccc(NC(=O)CC2COc3ccccc3O2)c(OC)c1` (stereo not drawn), the inhibition was 85.5% (active).
With `O=C1c2ccncc2C(=O)N1C1CCCCC1` the inhibition was -1.7%.
`O=C(Cn1nnc2ccccc2c1=O)Nc1cc(C(F)(F)F)ccc1N1CCOCC1` showed an inhibition of 31%.

— PubChem BioAssay AID778 (Sanford-Burnham Center for Chemical Genomics, 2007)
